Screening data deposited in PubChem BioAssay by several laboratories.
An excerpt weighted towards active compounds, which were near 6.6% of everything screened.
Mdm2 MdmX PPI = inhibitors of human Mdm2-MdmX association, primary screen, cell-based, luminescence, split luciferase, SaOS-2, uHTS; SaOS-2 split-luciferase Mdm2/MdmX complementation; inhibition, % at 8 µM; Protein Mdm4 (Homo sapiens) + E3 ubiquitin-protein ligase Mdm2 (Homo sapiens), …; 3% of 330,000 active; AID 485346, 2010;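 active means inhibition of at least 50% at 8 µM in the primary screen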
Target sequence (O15151 whole entry, looked up): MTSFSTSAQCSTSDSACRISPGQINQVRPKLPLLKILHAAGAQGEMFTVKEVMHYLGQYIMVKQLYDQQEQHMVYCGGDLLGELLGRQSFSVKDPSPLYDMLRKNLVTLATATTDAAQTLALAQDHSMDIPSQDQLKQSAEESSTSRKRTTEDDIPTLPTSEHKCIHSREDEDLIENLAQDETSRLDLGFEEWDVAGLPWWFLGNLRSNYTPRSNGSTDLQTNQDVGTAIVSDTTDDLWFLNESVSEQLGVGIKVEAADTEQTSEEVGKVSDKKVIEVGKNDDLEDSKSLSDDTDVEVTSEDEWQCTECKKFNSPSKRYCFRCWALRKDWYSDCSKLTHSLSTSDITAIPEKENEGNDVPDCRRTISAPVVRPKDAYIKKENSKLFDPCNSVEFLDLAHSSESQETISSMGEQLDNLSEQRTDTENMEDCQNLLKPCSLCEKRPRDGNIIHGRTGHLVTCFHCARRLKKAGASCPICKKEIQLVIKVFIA
Target sequence (Q00987 whole entry, looked up): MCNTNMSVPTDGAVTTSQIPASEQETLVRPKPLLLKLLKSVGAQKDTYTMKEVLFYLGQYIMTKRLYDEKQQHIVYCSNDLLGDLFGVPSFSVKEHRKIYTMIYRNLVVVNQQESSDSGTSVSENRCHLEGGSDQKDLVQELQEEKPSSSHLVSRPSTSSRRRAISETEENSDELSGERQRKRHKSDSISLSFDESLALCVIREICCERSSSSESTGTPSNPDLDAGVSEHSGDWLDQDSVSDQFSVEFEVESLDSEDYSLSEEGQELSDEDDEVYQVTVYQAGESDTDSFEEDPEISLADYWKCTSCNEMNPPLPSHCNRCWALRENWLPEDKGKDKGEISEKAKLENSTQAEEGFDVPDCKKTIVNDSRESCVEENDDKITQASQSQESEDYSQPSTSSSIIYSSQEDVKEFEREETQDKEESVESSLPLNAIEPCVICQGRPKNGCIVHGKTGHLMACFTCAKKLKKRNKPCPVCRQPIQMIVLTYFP
Beta apoptosis = inhibitors of cytokine-induced beta cell apoptosis, primary screen, luminescence | 0.8% of 300,000 active | INS-1E cytokine-induced death, ATP luminescence, 48 h; percent of positive-control rescue, neutral wells zero | protection from apoptosis, % (concentration not given with the values);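 active means Every replicate reaches about 75%, or at least half do and their mean reaches it too, limit read from the data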;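 further: 0% = cytokine-treated negative control wells and 100% = positive control rescue; higher means more ATP so stronger rescue from cytokine killing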
GRIN3A LBD mod = binders of NR3A ligand-binding domain, primary screen, biophysical, differential scanning fluorimetry, uHTS; Tm shift relative to glycine control, % at 25 µM; Glutamate receptor ionotropic, NMDA 3A (GRIN3A) ligand-binding domain; 2.5% of 340,000 active; AID 1259313, 2017; NR3A LBD differential scanning fluorimetry, Tm shift; 0% = protein alone, 100% = glycine-bound protein;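 active means melting temperature shift of at least 10% of the positive control shift, at one fixed dose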
CSC inhib = cancer stem cell viability inhibitors, primary screen, luminescence | cancer stem cell-like cells viability | inhibition, % at 7.5 µM | 1.1% of 300,000 active | AID 2717, 2010; in the data active means inhibition above about 75%; tested in HMLE shEcad cells
Gli-Sufu antag = Gli-Sufu pathway antagonists, primary screen, luciferase luminescence, Sufu-KO-LIGHT cells, uHTS | Sufu-KO-LIGHT fibroblasts, Gli luciferase reporter luminescence | inhibition, % at 5 µM | 0.74% of 340,000 active;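 active means inhibition above about 55%, limit read from the data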;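 further: 0% = DMSO-treated cells and 100% = wells with medium but no cells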
MPTP inh = mitochondrial permeability transition pore inhibitors, primary screen, biochemical, isolated mouse mitochondria, absorbance; Ca2+ swelling absorbance, 30 min; inhibition, % at 10 µM; 1.4% of 360,000 active; AID 602449, 2012;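 active means inhibition of 50% or more, scaled per plate between neutral and stimulator controls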;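 further: 0% = DMSO wells given calcium and 100% = 1 mM EGTA wells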
The depositor's hits bear a star; ? = inconclusive; · = no result shown.

SMILES | Mdm2 MdmX PPI | Beta apoptosis | GRIN3A LBD mod | CSC inhib | Gli-Sufu antag | MPTP inh
CCN1C(=O)CC2CCCC1C2 (stereo unspecified) | · | · | 11* | · | -1 | 1
O=C(OC1CCCCC1=O)c1cc(S(=O)(=O)N2CCOCC2)ccc1F (stereo unspecified) | 21 | -5 | 5 | -6 | -10 | 0
CCC(C)Sc1cccc(-c2nc3ccc(C)cn3c2NCc2ccccc2)c1 (stereo unspecified) | 36 | ? | -13 | 125* | 11 | 47
O=C(O)c1ccccc1NC(c1ccccc1)c1ccc2cccnc2c1O (stereo unspecified) | · | · | 0 | · | -1 | -2
CC(C)OC(=O)CSc1nc(N)c(C#N)c(-c2cccs2)c1C#N | -17 | 8 | -6 | -2 | 13 | 44
O=C(c1cccc(Cl)c1)N1CCC(=O)N(C(COCc2cccc(Cl)c2)Cc2ccccc2)CC1 (stereo unspecified) | 12 | 6 | -4 | 12 | 12 | -1
COc1ccc(S(=O)(=O)NCCSCc2ccc(Cl)cc2)cc1NC(C)=O | 16 | · | -2 | · | 5 | 4
O=C(COC(=O)c1cc(=O)c2ccccc2o1)NC1CCCC1 | 24 | 0 | 0 | -4 | 4 | 0
Clc1cccc(-c2ccc(CNCc3ccccn3)o2)c1 | 4 | -1 | -2 | 2 | 0 | 1
OCC[C@@H]1C[C@H](O)[C@@H](O)[C@@]2(OCCCc3cc(Cl)ccc32)O1 | · | · | · | · | · | 0
CC(=O)Nc1ccc(/C=N/NC(=O)CCN2CCN(c3ccccc3)CC2)cc1 | 25 | -2 | 33* | -15 | -29 | 2
Cc1nc(Nc2cccc(O)c2)c2oc3ccccc3c2n1 | 18 | 1 | 3 | 5 | 2 | 0
C(=N\Nc1nc2ccccc2[nH]1)/c1ccc2ncccc2c1 | -78 | · | 0 | 79* | -57 | 1
CC(Oc1ccccc1)C(=O)Nc1nnc(S(=O)(=O)N2CCCCC2)s1 (stereo unspecified) | -7 | 9 | -2 | 3 | -5 | 1
COc1ccc(S(=O)(=O)Nc2cc(SCC(=O)O)c(O)c3ccccc23)cc1 | 20 | 94* | -26 | 37 | 23 | 1
Cc1cc(C)cc(Oc2cc(NC(=O)c3cn(C)nc3C)cc([N+](=O)[O-])c2)c1 | 29 | 104* | 13* | · | 17 | 32
COc1ccc(-n2sc3ccc(F)cc3c2=O)cc1 | -21 | 19 | 28* | 31 | -35 | 2
CC(=O)N1CC[n+]2c(-c3ccc(Cl)cc3)csc21 | -7 | -37 | 20* | -2 | 6 | 1
CNc1cc(C)c(C#N)c2nc3ccccc3n12 | -10 | 10 | -1 | -1 | -4 | 1
O=C(Nc1ccc(S(=O)(=O)N2CCCCC2)cc1)c1ccc(Cl)nc1 | 13 | 15 | 24* | 2 | 4 | 1
CC(Cc1cccs1)NC(=O)c1cccs1 (stereo unspecified) | 21 | 2 | -1 | 1 | -45 | 1
N#CCOC(=O)[C@H](Cc1c[nH]c2ccccc12)NS(=O)(=O)c1ccc(Cl)cc1 | -2 | -2 | 29* | 7 | 7 | 1
COc1ccc(N2C(=O)C3CC=C(Cl)CC3C2=O)cc1 (stereo unspecified) | 6 | 5 | 1 | 6 | 1 | 0
O=C(NCCS(=O)(=O)N1CCN(c2ccccc2F)CC1)c1cc(=O)c2ccccc2o1 | -4 | · | 0 | -5 | 7 | -3
Cc1ccc(S(=O)(=O)N2CCCCC2)cc1NC(=O)COC(=O)C1CC2C=CC1C2 (stereo unspecified) | 22 | -6 | 10* | -11 | -2 | 2
SMILES | Mdm2 MdmX PPI | Beta apoptosis | GRIN3A LBD mod | CSC inhib | Gli-Sufu antag | MPTP inh
NS(=O)(=O)c1ccc(CCNC(=O)C2CCN(S(=O)(=O)c3ccc(Br)s3)CC2)cc1 | -1 | 0 | 13* | 0 | -4 | -1
O=C(CSc1nc2ccc(Cl)cc2[nH]1)c1c[nH]c2ccccc12 | 2 | 0 | 12* | -2 | 7 | 6
COc1cc2c(cc1OC)C(c1cccs1)N(C(=O)C(C)C)CC2 (stereo unspecified) | -1 | -4 | 4 | 18 | 13 | 3
CSCCC(NC(=O)c1ccccc1)C(=O)N(C)CC(=O)Nc1ccc(N2CCOCC2)cc1 (stereo unspecified) | -8 | -3 | 13* | -16 | 0 | -2
O=C(CSc1nnc(CNC(=O)c2cccs2)o1)c1ccccc1 | -10 | -3 | -1 | -14 | 5 | 1
Cc1cccc(-c2noc(-c3ccc4c(c3)OCO4)n2)c1 | -93 | 4 | 2 | 3 | -78 | 0
COc1ccc(-c2[nH][nH]c(=O)c2NC(=O)c2ccccc2Br)cc1 | · | · | · | · | · | 0
O=C(Nc1cccc(S(=O)(=O)Nc2ccccc2F)c1)c1ccco1 | 24 | -7 | 1 | -5 | 3 | 1
Oc1cccc(Nc2nc(O)c(/C=C3\C=Nc4ccccc43)s2)c1 | -35 | 9 | 21* | 54 | -6 | 6
CCN(CC)c1ccc(/C=N/NS(=O)(=O)c2ccc(C)c([N+](=O)[O-])c2)cc1 | 20 | -7 | 7 | -11 | -4 | 2
O=C(NC(=S)Nc1cccnc1)c1cccc(Br)c1 | 18 | -3 | 0 | 0 | -12 | 2
Clc1ccc(/C=N\Nc2ccccc2)cc1 | -2 | -13 | 10* | 8 | -3 | 8
CCOC(=O)CNC(=O)c1c(C)nn(C)c1Cl | -42 | 1 | -1 | -1 | -18 | 0
CCc1ccc(NC(=O)Cc2ccc(NC3=NC4CS(=O)(=O)CC4S3)cc2)cc1 (stereo unspecified) | -4 | 10 | 10* | -9 | -35 | -1
CCOc1ncccc1C(=O)Nc1cc(S(=O)(=O)N2CCOCC2)ccc1OCC(F)(F)F | 24 | -11 | -17 | -6 | 5 | 1
Cc1cc(C(=O)Nc2cnc3ccccc3c2)ccc1[N+](=O)[O-] | -65 | -5 | -2 | -1 | -63 | 8
N#Cc1c(-n2ccnc2)cccc1-n1ccnc1 | 1 | -9 | 0 | 1 | -2 | 0
Cc1cnc2cc(Cl)c(Cl)cc2n1 | -3 | 2 | 579* | 10 | 6 | 0
COc1ccc(OCCn2nnc(-c3ccc(Cl)cc3)n2)cc1 | 2 | -5 | 15* | -9 | -4 | -1
O=C(COc1cccc([N+](=O)[O-])c1)NN1C(=O)c2ccccc2C1=O | -11 | 0 | 546* | 1 | 3 | 1
